Data taken from PubChem BioAssay AID1159580 (chemical genetic matrix, 2015).
In all, about 5,500 compounds went through this assay and about 2,000 (36%) were called active. Roughly 18% stayed inconclusive and do not appear here. Cut-off read from the data, not from the text of the source: active = normalized growth mostly below about 0.91 (no sharp cut-off); inconclusive = no clear call, values can overlap the other calls; inactive = mostly above about 0.92. Some of the results follow.

Experiment: chemical genetic growth profiling, strain panel (AID 1159580);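 note: tested at 20 µM; growth read once vehicle control cultures reached saturation at 30 °C; 1 = growth at the plate median or of vehicle wells; lower values mean less growth of the strain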
Conditions: growth OD

Measured: normalized growth

Clc1ccc(C(c2ccc(Cl)cc2)C(Cl)(Cl)Cl)cc1
inactive: S. cerevisiae deletion strains, locus YJR043C, strain POL32, active compounds read low 0.996 | S. cerevisiae deletion strains, locus YJR075W, strain HOC1, active compounds read low 1.01 | S. cerevisiae deletion strains, locus YKL009W, strain mrt4, active compounds read low 0.992 | S. cerevisiae deletion strains, locus YKL068W, active compounds read low 1.02 | S. cerevisiae deletion strains, locus YKL085W, strain MDH1 (second series), active compounds read low 1.01 | S. cerevisiae deletion strains, locus YKL085W, strain MDH1, active compounds read low 1.01 | S. cerevisiae deletion strains, locus YKL160W, strain elf1, active compounds read low 1.01 | S. cerevisiae deletion strains, locus YKL190W, strain CNB1, active compounds read low 0.996 | S. cerevisiae deletion strains, locus YKR001C, strain vps1, active compounds read low 0.997 | S. cerevisiae deletion strains, locus YKR026C, strain gcn3, active compounds read low 1.01 | S. cerevisiae deletion strains, locus YKR091W, strain srl3, active compounds read low 1 | S. cerevisiae deletion strains, locus YLL001W, strain dnm1, active compounds read low 1.02 | S. cerevisiae deletion strains, locus YLL026W, active compounds read low 1.01 | S. cerevisiae deletion strains, locus YLL041C, strain sdh2, active compounds read low 1.01 | S. cerevisiae deletion strains, locus YLR027C, strain aat2, active compounds read low 1.01 | S. cerevisiae deletion strains, locus YLR039C, strain RIC1, active compounds read low 1.05 | S. cerevisiae deletion strains, locus YLR058C, strain SHM2, active compounds read low 1.02 | S. cerevisiae deletion strains, locus YLR102C, strain apc9, active compounds read low 0.992 | S. cerevisiae deletion strains, locus YLR221C, strain rsa3, active compounds read low 1.01 | S. cerevisiae deletion strains, locus YLR258W, strain gsy2, active compounds read low 1.01 | S. cerevisiae deletion strains, locus YLR262C, strain YPT6 (second series), active compounds read low 0.985 | S. cerevisiae deletion strains, locus YLR262C, strain YPT6, active compounds read low 0.999 | S. cerevisiae deletion strains, locus YLR268W, strain sec22, active compounds read low 1 | S. cerevisiae deletion strains, locus YLR320W, strain mms22, active compounds read low 0.99 | S. cerevisiae deletion strains, locus YLR330W, strain CHS5, active compounds read low 1.02 | S. cerevisiae deletion strains, locus YLR342W, strain FKS1 (second series), active compounds read low 1.04 | S. cerevisiae deletion strains, locus YLR342W, strain FKS1, active compounds read low 1.01 | S. cerevisiae deletion strains, locus YLR357W, strain rsc2, active compounds read low 1.03 | S. cerevisiae deletion strains, locus YLR370C, strain arc18, active compounds read low 1.01 | S. cerevisiae deletion strains, locus YLR371W, strain rom2, active compounds read low 0.995 | S. cerevisiae deletion strains, locus YLR384C, strain iki3, active compounds read low 1 | S. cerevisiae deletion strains, locus YLR418C, strain cdc73, active compounds read low 0.984 | S. cerevisiae deletion strains, locus YML016C, strain PPZ1, active compounds read low 1.03 | S. cerevisiae deletion strains, locus YML032C, strain rad52, active compounds read low 0.992 | S. cerevisiae deletion strains, locus YML120C, strain ndi1, active compounds read low 0.997 | S. cerevisiae deletion strains, locus YML124C, strain tub3, active compounds read low 1 | S. cerevisiae deletion strains, locus YMR058W, strain fet3, active compounds read low 1.01 | S. cerevisiae deletion strains, locus YMR078C, strain ctf18, active compounds read low 0.991 | S. cerevisiae deletion strains, locus YMR125W, strain sto1, active compounds read low 1.01 | S. cerevisiae deletion strains, locus YMR129W, active compounds read low 1.01 | S. cerevisiae deletion strains, locus YMR205C, strain PFK2, active compounds read low 0.977 | S. cerevisiae deletion strains, locus YMR223W, strain ubp8, active compounds read low 0.991 | S. cerevisiae deletion strains, locus YMR231W, strain pep5, active compounds read low 1.01 | S. cerevisiae deletion strains, locus YMR263W, strain SAP30, active compounds read low 1.02 | S. cerevisiae deletion strains, locus YMR307W, strain GAS1, active compounds read low 0.918 | S. cerevisiae deletion strains, locus YNL067W, strain RPL9B, active compounds read low 1.01 | S. cerevisiae deletion strains, locus YNL071W, strain lat1, active compounds read low 1.02 | S. cerevisiae deletion strains, locus YNL128W, strain TEP1, active compounds read low 1.02 | S. cerevisiae deletion strains, locus YNL153C, strain GIM3, active compounds read low 1.02 | S. cerevisiae deletion strains, locus YNL209W, strain ssb2, active compounds read low 1 | S. cerevisiae deletion strains, locus YNL233W, strain BNI4, active compounds read low 1.01 | S. cerevisiae deletion strains, locus YNL248C, strain rpa49, active compounds read low 1 | S. cerevisiae deletion strains, locus YNL250W, strain rad50, active compounds read low 1 | S. cerevisiae deletion strains, locus YNL271C, strain bni1, active compounds read low 0.997 | S. cerevisiae deletion strains, locus YNL298W, strain CLA4, active compounds read low 1.02 | S. cerevisiae deletion strains, locus YNL307C, strain MCK1, active compounds read low 0.963 | S. cerevisiae deletion strains, locus YNL322C, strain KRE1 (second series), active compounds read low 1.01 | S. cerevisiae deletion strains, locus YNL322C, strain KRE1, active compounds read low 1.02 | S. cerevisiae deletion strains, locus YNR049C, strain mso1, active compounds read low 1.01 | S. cerevisiae deletion strains, locus YNR052C, strain pop2, active compounds read low 0.991 | S. cerevisiae deletion strains, locus YOL006C, strain TOP1, active compounds read low 1.02 | S. cerevisiae deletion strains, locus YOL012C, strain htz1 1.14 | S. cerevisiae deletion strains, locus YOL147C, strain pex11, active compounds read low 1 | S. cerevisiae deletion strains, locus YOR001W, strain rrp6, active compounds read low 1.01 | S. cerevisiae deletion strains, locus YOR061W, strain CKA2, active compounds read low 1.01 | S. cerevisiae deletion strains, locus YOR069W, strain VPS5, active compounds read low 1.01 | S. cerevisiae deletion strains, locus YOR070C, strain gyp1, active compounds read low 1.01 | S. cerevisiae deletion strains, locus YOR080W, strain dia2, active compounds read low 1.01 | S. cerevisiae deletion strains, locus YOR083W, strain WHI5, active compounds read low 1.01 | S. cerevisiae deletion strains, locus YOR106W, strain vam3, active compounds read low 0.988 | S. cerevisiae deletion strains, locus YOR136W, strain idh2, active compounds read low 0.99 | S. cerevisiae deletion strains, locus YOR144C, strain elg1, active compounds read low 1 | S. cerevisiae deletion strains, locus YOR184W, strain ser1, active compounds read low 0.982 | S. cerevisiae deletion strains, locus YOR265W, strain rbl2, active compounds read low 1.01 | S. cerevisiae deletion strains, locus YOR270C, strain vph1, active compounds read low 1.01 | S. cerevisiae deletion strains, locus YOR290C, strain snf2, active compounds read low 1 | S. cerevisiae deletion strains, locus YOR316C, strain cot1, active compounds read low 1.01 | S. cerevisiae deletion strains, locus YPL051W, strain arl3, active compounds read low 1 | S. cerevisiae deletion strains, locus YPL055C, strain LGE1, active compounds read low 0.989 | S. cerevisiae deletion strains, locus YPL078C, strain atp4, active compounds read low 1.01 | S. cerevisiae deletion strains, locus YPL106C, strain sse1, active compounds read low 1.03 | S. cerevisiae deletion strains, locus YPL240C, strain hsp82, active compounds read low 0.999 | S. cerevisiae deletion strains, locus YPL241C, strain CIN2, active compounds read low 1.02 | S. cerevisiae deletion strains, locus YPR119W, strain clb2, active compounds read low 0.998 | S. cerevisiae deletion strains, locus YPR141C, strain kar3, active compounds read low 1.01 | S. cerevisiae deletion strains, locus YPR163C, strain tif3, active compounds read low 0.998 | S. cerevisiae deletion strains, locus YPR167C, strain met16, active compounds read low 0.997 | S. cerevisiae deletion strains, strain wtn01, active compounds read low 0.997 | S. cerevisiae strains, strain wild type, active compounds read low 1.01
